# From PubChem
# NPC1 promoter act = NPC1 promoter activation; Huh7 NPC1 promoter luciferase reporter, 24 h; Potency, µM (highest dose often 9.22 µM), hits mostly activators; 320,000 tested, 2.4% active; also: nearly all actives have a fitted effect of over 60% in size
#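 NPC1 promoter–luciferase Huh7 cells; 24 h compound; luminescence.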
# ELG1 genotoxic = inducers of genotoxicity in HEK293T ELG1-luciferase cells | HEK293T ELG1-luciferase reporter, luminescence, 16 h | Potency, µM (top dose mostly 46 µM), most hits filed as activators | 330,000 tested, 1.3% active; also: nearly all actives have a fitted effect of over 60% in size
#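 HEK293T cells expressing luciferase-tagged ELG1 were treated with compound or DMSO for 16 hr at 37°C. Luciferase activity was then read after 30 min with ONE-Glo at room temperature; rising signal flags genetic stress.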
# SMN2 splice enh = SMN2 splice variant enhancement. HEK293 SMN2-luciferase splicing reporter, luminescence, 30-36 h. Potency, µM (series often up to 46.1 µM), actives largely listed as activators. 210,000 tested, 2.8% active. AID 1458; also: nearly all actives have a fitted effect of over 55% in size
#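 HEK293 cells carry an SMN2 minigene-luciferase reporter in which exon 7 inclusion puts luciferase in frame. Cells were seeded at 2000 cells/well, attached for 10-12 hours, then exposed to compounds for 30-36 hours at 37C before ONE-Glo luminescence.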
# FLuc counter = counter-screen for miR-21 project: firefly luciferase inhibitors or activators. AID 588342. 360,000 tested, 6.9% active. Potency, µM (series often up to 57.5 µM), most hits filed as inhibitors. purified FLuc, Km substrates, luminescence inhibition; also: nearly all actives have a fitted effect of over 55% in size
# Target sequence (P08659 whole entry, looked up): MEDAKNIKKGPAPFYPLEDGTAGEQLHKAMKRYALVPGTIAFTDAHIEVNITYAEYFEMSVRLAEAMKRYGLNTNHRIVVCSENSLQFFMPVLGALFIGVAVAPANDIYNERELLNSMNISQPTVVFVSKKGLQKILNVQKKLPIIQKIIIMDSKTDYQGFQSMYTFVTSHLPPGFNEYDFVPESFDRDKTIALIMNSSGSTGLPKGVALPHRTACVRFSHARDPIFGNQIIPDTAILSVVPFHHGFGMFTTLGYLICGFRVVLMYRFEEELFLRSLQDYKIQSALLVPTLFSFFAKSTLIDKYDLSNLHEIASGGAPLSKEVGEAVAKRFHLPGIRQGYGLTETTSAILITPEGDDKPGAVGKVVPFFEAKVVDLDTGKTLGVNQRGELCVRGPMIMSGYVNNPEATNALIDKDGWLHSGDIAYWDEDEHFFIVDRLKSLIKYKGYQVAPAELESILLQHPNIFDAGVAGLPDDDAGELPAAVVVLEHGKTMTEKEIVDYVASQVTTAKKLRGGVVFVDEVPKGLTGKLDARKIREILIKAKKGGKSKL
#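 Biochemical qHTS of compounds, final roughly 60 µM downward over six points, against 10 nM purified firefly luciferase using Km concentrations of substrates (10 uM D-luciferin, 10 uM ATP) in Tris acetate pH 7.5 buffer; luminescence output.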
# Rab9 promoter act = Rab9 promoter activation; Huh7 Rab9 promoter-luciferase reporter, luminescence, 24 h; Potency, µM (series often up to 9.22 µM), usual class: activators; 320,000 tested, 2.8% active; also: nearly all actives have a fitted effect of over 60% in size
#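 Using Huh7 cells stably transfected with Rab9 promoter–luciferase, compounds were incubated 24 h at 37 °C, 5% CO2; luciferase luminescence was read 10 min after reagent addition.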
# ELG1 repair inh = blocks ELG1-dependent DNA repair in HEK293T cells | HEK293T ELG1-luciferase reporter, luminescence, 16 h; DNA damage induced by 5-fluorouridine | Potency, µM (doses to about 46.1 µM), actives largely listed as inhibitors | 330,000 tested, 2.3% active | AID 504467; also: nearly all actives have a fitted effect of over 55% in size
#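 In this reporter screen, reduction of luminescence relative to DMSO vehicle indicated activity. Compounds and 5-fluorouridine were added together to 2,000 cells per well, incubated for 16 hr at 37 °C, then developed with ONE-Glo.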
# Hits are given with their value; – = inactive; ? = inconclusive; · = no result given; [ ] = another dose, or the depositor's remark. Hits are enriched below; roughly 9.4% of the tested compounds scored in any of these assays. Calls follow the shape of the dose curve; as a rule, active = well fitted curve in the direction sought with a large enough effect; inconclusive = small, poorly fitted or top-dose-only effect, or another doubt; inactive = no such curve, though single readings can be large; an effect the other way counts as inactive or inconclusive.
SMILES,NPC1 promoter act,ELG1 genotoxic,SMN2 splice enh,FLuc counter,Rab9 promoter act,ELG1 repair inh
Cn1c(=O)c2c(nc(NCCCN3CCOCC3)n2Cc2ccc(Cl)cc2)n(C)c1=O,–,–,–,–,–,–
Cc1cccc2cc(CN(Cc3cccs3)Cc3nnnn3Cc3ccccc3)c(=O)[nH]c12,–,–,–,–,–,18.4µM
O=C(Nc1ccccc1F)c1ccc(C(=O)c2ccccc2)cc1,2.8µM,?,·,11µM,3.5µM,?
Cc1ccc(S(=O)(=O)N2CCCCC2)cc1NC(=O)c1ccc2ccccc2n1,–,–,–,26.9µM,–,–
c1ccc(SCc2nc3ccccc3[nH]2)nc1,?,?,–,21µM,?,?
COc1ccc(CN(C(=O)c2cc3ccccc3oc2=O)C2CCCCC2)cc1OC,–,–,–,27µM,–,?
CN(Cc1ccc(OC(F)F)cc1)C(=O)/C=C/c1ccc(S(=O)(=O)N2CCOCC2)cc1,·,–,·,·,·,16.4µM
O=C(Nc1ccc(O)c(C(=O)O)c1)c1ccc2c(c1)C(=O)N(CC1CCCO1)C2=O (configuration not stated),–,–,–,9.5µM,–,–
O=C(Nc1ccccc1)N1CCCC2(CCN(C(=O)c3cc(C(F)(F)F)cc(C(F)(F)F)c3)CC2)C1,·,·,–,·,·,·
Nc1ccc(Nc2nc(-c3cccs3)cs2)cc1,–,–,·,–,–,–
CCOc1ccc(C2=Nc3ccccc3C(c3ccc(N4CCOCC4)cc3)=NN2)cc1,?,–,?,?,2.8µM,?
CCc1ccc(C(=O)NNC(=O)c2cccc(N3C(=O)CCC3=O)c2)cc1,–,–,·,10.7µM,–,–
O=C(O)CSc1ncnc2scc(-c3ccccc3)c12,–,–,·,–,–,–
CC(C)(C)C(=O)Nc1cccc(-c2nc3ccccc3c(=O)o2)c1,?,–,–,15µM,?,?
Cc1nc(NC2CCCCC2)c2nc(-c3ccccc3)n(CCN(C)C)c2n1,·,·,–,·,·,·
Nc1nc2ccccc2[nH]1,–,–,–,–,–,–
COc1cc(NC(=O)c2ccccc2)c(C)cc1NC(=O)CC(CC(=O)O)c1ccccc1 (configuration not stated),–,–,·,13µM,–,–
CC(NC(=O)Nc1cc(Cl)ccc1Cl)c1c(-n2cccc2)sc2c1CCCC2 (configuration not stated),·,·,·,–,·,·
C/C=C/C=C\C(=O)Nc1cccc(C2=NOC3(C2)C[C@@H](C(N)=O)N(C(=O)c2cc([N+](=O)[O-])cc([N+](=O)[O-])c2)C3)c1 (some centres not stated),–,–,·,3.01µM,–,–
Cc1cc(N/N=C/c2cccc(Cl)c2)nc(NCc2ccccc2)n1,–,–,–,?,–,–
COc1ccccc1CNC(=O)c1cc2c(=O)oc3ccc(C)cc3c2s1,·,·,–,–,·,·
COc1ccc(CNc2nc3ccccc3n2C)c(O)c1,2.5µM,?,·,8.5µM,3.2µM,?
CCCCC12CN3CC(C)(CN(C1)C3c1ccc(OCc3ccccc3)cc1)C2=O (configuration not stated),·,·,–,–,·,·
CC(C)(C)c1ccc(C(=O)NCc2nnc(SCC(=O)NC3CCCCC3)o2)cc1,–,–,·,19µM,–[1.84 µM],–
O=C(O)c1ccc(CSc2nnc(SCc3ccccc3)s2)cc1,–,–,–,?,–,–
SMILES,NPC1 promoter act,ELG1 genotoxic,SMN2 splice enh,FLuc counter,Rab9 promoter act,ELG1 repair inh
COc1ccc(C(C(=O)NC(C)(C)C)N(Cc2cccs2)C(=O)CCC(=O)Nc2cc(C)on2)cc1 (configuration not stated),–,–,–,–,–,?
CN(C)CCSc1nnc(-c2ccccc2)o1,–,13µM,10µM,?,–,?
O=C(Cc1ccc(Cl)cc1)Nc1ncc([N+](=O)[O-])s1,–,–,–,15µM,1.4µM,?
O=C(NNS(=O)(=O)c1ccccc1)c1cc2cc3ccccc3nc2s1,–,–,–,?,–,?
O=C(NCc1ccccc1)Nc1cccn(Cc2ccccc2)c1=O,–,–,–,11µM,–,–
Cc1cc(-c2ccccc2)n2nc(-c3cccc(Br)c3)cc2n1,·,·,–,–,·,·
CCOc1ccc(N=c2scc(-c3ccc(OC)cc3)n2CCO)cc1,–,–,–,–,–,10µM
CCOc1cc(/C=C2\C(=O)N(Cc3ccc(C)cc3)C(C)=C2C(=O)OC)ccc1O,–,–,–,–,–,13µM
O=C(c1nc2ccc([N+](=O)[O-])cc2[nH]c1=O)[C@@H](O)c1ccc2c(c1)OCO2,·,·,–[9.22 µM],·,·,·
Cc1ccc(Cl)cc1NC(=O)C(C)n1nc(-c2ccccc2)ccc1=O (configuration not stated),·,·,–,–,·,·
COc1cccc(C(c2sc3nc(-c4ccco4)nn3c2O)N2CCN(C)CC2)c1 (configuration not stated),·,·,·,–,·,·
CCOc1ccc(CN2C(=O)c3ccccc3Sc3ccc(C(=O)OC)cc32)cc1,·,·,·,–,·,·
CCN=c1scc(-c2ccco2)n1/N=C/c1ccc(O)cc1,?,12µM,?,6.7µM,?,?
COc1ccc(-c2csc(NC(=O)C3=COCCO3)n2)c(OC)c1,?,21µM,·,24µM,?,?
CCCCC(=O)Nc1ccc(NC(=O)c2cc(OC)c(OC)c(OC)c2)cn1,–,–,–,–,–,–
COc1ccc(NC(=O)N(CCC(C)C)C(C)c2cccs2)c(OC)c1 (configuration not stated),·,·,·,–,·,·
CC1(C)O[C@H]2[C@@H](c3[nH]nc4c(=O)[nH]c(=O)[nH]c34)OC[C@H]2O1,·,·,–[9.22 µM],·,·,·
COc1ccc(-c2cnnn2-c2ccc(NC(=O)/C=C/c3ccc(OC)c(OC)c3)cc2)cc1,–,–,–,–,–,5.8µM
Cc1ccc(CNc2cc(C)nc3nc(-c4cccc(C)c4)nn23)cc1,·,·,·,12µM,·,·
COc1ccccc1C(=O)NCCC(=O)NC1CCC(C)CC1 (configuration not stated),?,?,·,13µM,4µM,?
Cc1ccc(CNC(=O)Cn2ncn3cccc3c2=O)cc1,?,?,·,13µM,2.5µM,?
Cc1nn(-c2ccccc2)c(C)c1NC(=O)COc1ccc(Br)cc1Cl,–,–,·,–,–,23µM
CCCCc1ccc(NC(=O)CC(C)(C)C)cc1,?,–,·,15µM,?,?
Nc1ncnc2c1ncn2[C@@H]1O[C@H](COP(=O)(O)OP(=O)(O)OP(=O)(O)OP(=O)(O)OC[C@@H]2O[C@H](n3cnc4c(N)ncnc43)[C@@H](O)[C@@H]2O)[C@H](O)[C@H]1O,·,·,–,·,·,·
COc1ccc(C(=O)Nc2ccc(OCc3cc(=O)n4ccccc4n3)cc2)cc1,·,·,·,–,·,·
COc1ccc(/C=N/N=C/c2ccc(OC)c(OC)c2)cc1OC,–,–,–,–,–,–
COc1cccc(-c2nccc(NCc3cccc(C)c3)n2)c1,·,·,11µM,·,·,·
CCc1nn(CC(=O)Nc2ccc(NC(C)=O)cc2)c(=O)c2cc3sccc3n12,·,·,–,–,·,·
COc1ccccc1C(=O)NCc1ccccc1,–,–,–,–,–,–
CCC1=[N+](C)CCn2c(C)ccc21,–,–,–,–,–,–
